Where “and” joins values, the source holds several entries; their conditions need not be identical. Equal values may be shown once.
Experiment: yeast AGP1-GFP fluorescence change, single-dose confirmation – cell-based, flow cytometry, S. cerevisiae, cherry pick set 3 (AID 504334);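 also: median GFP fluorescence per well by flow cytometry over the all cells gate; ratio of sample to mean DMSO control signal so DMSO = 100% not 0%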
Conditions: S. cerevisiae AGP1-GFP strain, 3 h, at 10 µM, stronger effect = higher value;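 active = response relative to DMSO over 150%; inconclusive = yeast strain with under 70 recorded events; inactive = the rest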

Percent response vs DMSO, inactive:
O=C(Nc1ccccc1)ON=C1c2ccccc2-c2ccccc21 97.8%
CNc1nc(C)c([N+](=O)[O-])c(Nc2ccc(OC)cc2)n1 99.4%
O=C(N/N=C/c1ccccc1)c1cccc2ccccc12 101%
Oc1c(Br)cc(Br)c2cccnc12 109%
Nc1c(O)ccc2c1C(=O)c1ccccc1C2=O 110%
C=CCNc1nc(N)c([N+](=O)[O-])c(Nc2ccccc2OC)n1 95.4%
C=CCNc1nc(N)c([N+](=O)[O-])c(Nc2cccc(Cl)c2)n1 92.1%
Cc1ccc(C)c(Nc2ncnc(N)c2[N+](=O)[O-])c1 102%
O=C(Nc1ccccc1)O/N=C1\CCCCC1c1ccc([N+](=O)[O-])cc1[N+](=O)[O-] (configuration not stated) 102%
CC1=CN2C(=N)/C(=C/c3ccco3)C(=O)N=C2S1 97.1%
CCN(CC)C(=O)Oc1cc(=O)n(C)c2ccccc12 100%
Cn1cccc1C(=O)Nc1nc(-c2ccccn2)cs1 99.1%
Cc1ccc(Nc2cc(=O)[nH]c(=O)[nH]2)cc1C 95.8%
C/C(=C\C(=O)c1ccc(Cl)cc1)Nc1ccc(Br)cc1 99.8%
FC(F)Oc1cccc2cccnc12 96.4%
COc1ccccc1OCc1cc(C(=O)N2CCN(C)C(c3ccccc3)C2)no1 (configuration not stated) 98.8%
COc1ccccc1-c1cc(C(F)(F)F)nc(S(=O)(=O)CCCC(=O)NC(C)C)n1 104% and 99.8%
